# Test results reported in PubChem BioAssay (NCI).
# Compounds without any hit were thinned out: in the full panel of roughly 83,000, 20% have a hit.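 Interpretation: 100, growth as untreated; towards 0, rising growth inhibition; 0, no net growth; 0 to -100, cell death. Compounds scoring below 10 were considered active.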 Active and inactive are the calls of the source.
# Assays:
# Assay in all cases: NCI-60 one-dose screen, 48 h (100 = growth as untreated, 0 = no growth, -100 = all killed)
# Conditions in all cases: 10 µM unless noted
# K-562 leukemia = system: K-562 leukemia
# MALME-3M melanoma = system: MALME-3M melanoma
# MDA-MB-231 breast = system: MDA-MB-231 breast
# RXF 393 renal = system: RXF 393 renal
# SF-268 CNS = system: SF-268 CNS
# SF-295 CNS = system: SF-295 CNS
# SF-539 CNS = system: SF-539 CNS
# UACC-257 melanoma = system: UACC-257 melanoma
# M14 melanoma = system: M14 melanoma
# HCT-15 colon = system: HCT-15 colon
Structure (SMILES),growth (K-562 leukemia),growth (MALME-3M melanoma),growth (MDA-MB-231 breast),growth (RXF 393 renal),growth (SF-268 CNS),growth (SF-295 CNS),growth (SF-539 CNS),growth (UACC-257 melanoma),growth (M14 melanoma),growth (HCT-15 colon)
O=C(CSc1nccc(=O)[nH]1)Nc1ccc(-c2nc3ccccc3[nH]2)cc1,105% (inactive),101% (inactive),102% (inactive),128% (inactive),115% (inactive),115% (inactive),98.9% (inactive),108% (inactive),110% (inactive),108% (inactive)
CN(C)CCCNc1c2ccccc2nc2c1oc1ccc(Cl)cc12,-1.57% (active),30.7% (inactive),-31.7% (active),-65.8% (active),40.9% (inactive),24.6% (inactive),18.3% (inactive),49.9% (inactive),27% (inactive),-31.1% (active)
Cn1cc(-c2cc(N)n3nc(-c4cn(C)c5ccc(F)cc45)cc3n2)c2cc(F)ccc21,-26.2% (active),90.8% (inactive),3.73% (active),26.2% (inactive),19.6% (inactive),80.1% (inactive),-58.5% (active),101% (inactive),20.3% (inactive),4.58% (active)
Clc1ccc2oc3c(NCCCN4CCOCC4)c4ccccc4nc3c2c1,1.61% (active),24.1% (inactive),25.2% (inactive),13.9% (inactive),38.1% (inactive),17.4% (inactive),19.9% (inactive),50.5% (inactive),31.8% (inactive),3.77% (active)
Clc1ccc2c(NCCCN3CCOCC3)c3oc4ccc(Cl)cc4c3nc2c1,2.23% (active),89.3% (inactive),50.3% (inactive),22.2% (inactive),68.5% (inactive),35% (inactive),41.7% (inactive),102% (inactive),97.5% (inactive),4.4% (active)
COc1ccc(-c2cc(C(=O)N=Nc3c(O)[nH]c4ccccc34)c3ccccc3n2)cc1OC,106% (inactive),95.6% (inactive),91.5% (inactive),101% (inactive),100% (inactive),95.7% (inactive),95.6% (inactive),98.2% (inactive),95.6% (inactive),96.9% (inactive)
Clc1ccc(Cc2nnc3sc(-c4cccnc4)nn23)cc1,87.1% (inactive),108% (inactive),93.6% (inactive),85.9% (inactive),96.4% (inactive),99.9% (inactive),92.5% (inactive),109% (inactive),106% (inactive),99.6% (inactive)
CCCC(=O)NC(c1ccc2c(c1)OC(F)(F)O2)c1cc(C)c2cccnc2c1O (stereo not given),15.9% (inactive),14.4% (inactive),34.8% (inactive),55.4% (inactive),18.7% (inactive),20.9% (inactive),8.69% (active),3.17% (active),-11.5% (active),39.3% (inactive)
O=C1C2=C(C(=O)c3c(O)cccc31)C(c1ccco1)c1sc(=O)[nH]c1S2 (stereo not given),22% (inactive),-92.3% (active),8.88% (active),32.5% (inactive),50.7% (inactive),-15.6% (active),-24% (active),-28.2% (active),-97.6% (active),10.8% (inactive)
C#Cc1nc(C2=C(C)C(=O)/C(=N/OC(C)=O)C2)cs1,84% (inactive),86.1% (inactive),30.3% (inactive),85.1% (inactive),82.2% (inactive),56.1% (inactive),58.4% (inactive),86.5% (inactive),85.2% (inactive),88.1% (inactive)
Cc1nc(-c2cc3ccccc3oc2=O)ccc1C(=O)/C=C/c1ccc(N2CCOCC2)cc1,38% (inactive),57.5% (inactive),54.3% (inactive),89.6% (inactive),75.3% (inactive),66% (inactive),45.2% (inactive),89% (inactive),45.6% (inactive),54.5% (inactive)
CCN1C(=S)N(CC)C2C1NN=C1SC(c3ccccc3)=CC(=O)N12 (stereo not given),57.1% (inactive),105% (inactive),94% (inactive),89% (inactive),115% (inactive),106% (inactive),98% (inactive),103% (inactive),106% (inactive),78.2% (inactive)
CNC(=O)c1cc(-c2ccc(NC(=O)Nc3ccc(N4CCN(C)CC4)c(C(F)(F)F)c3)cc2)nc2cccnc12,-56.9% (active),-85.5% (active),-78.4% (active),-78.3% (active),-71.3% (active),-94.5% (active),-89.2% (active),-94.3% (active),-94.2% (active),-79.5% (active)
O=[N+]([O-])c1ccc(O)c2ncccc12,12.6% (inactive),38% (inactive),31.9% (inactive),41.6% (inactive),37.2% (inactive),23.1% (inactive),23.2% (inactive),16.5% (inactive),31.9% (inactive),21.3% (inactive)
COc1cccc(OC)c1-c1nnn(C)c1C(=S)N1CCN(c2ccc([N+](=O)[O-])cc2Cl)CC1,91.5% (inactive),89.2% (inactive),90.5% (inactive),82.4% (inactive),98.9% (inactive),89.9% (inactive),95.8% (inactive),108% (inactive),97% (inactive),89.6% (inactive)
NS(=O)(=O)c1cccc(Nc2nc(SCC(=O)c3ccc(Cl)cc3)nc3ccccc23)c1,68.2% (inactive),66.4% (inactive),56% (inactive),72.2% (inactive),41.8% (inactive),71.8% (inactive),50.9% (inactive),95% (inactive),99.3% (inactive),88.8% (inactive)
COc1ccccc1C(=O)CSc1nc(Nc2ccc(S(N)(=O)=O)cc2)c2ccccc2n1,85.7% (inactive),90.2% (inactive),77.3% (inactive),97.1% (inactive),89.9% (inactive),97.6% (inactive),81.2% (inactive),111% (inactive),94.1% (inactive),92.4% (inactive)
CCN1CCN(/C(=N\c2sc(-c3ccccc3)nc2-c2ccccc2)c2ccccc2)CC1,32.8% (inactive),108% (inactive),79.9% (inactive),72.1% (inactive),89.2% (inactive),111% (inactive),87.8% (inactive),80.4% (inactive),81.1% (inactive),38.1% (inactive)
O=C(CCCN1C(=O)/C(=C/c2ccccc2F)SC1=S)N1CCOCC1,59.7% (inactive),72.5% (inactive),73.4% (inactive),83.7% (inactive),95.6% (inactive),103% (inactive),92.7% (inactive),83.6% (inactive),77.6% (inactive),74.3% (inactive)
O=C(N/N=C/c1ccc(Cl)s1)c1[nH]c2ccc(Br)cc2c1-c1ccccc1,6.77% (active),53.4% (inactive),1.52% (active),71.7% (inactive),42.1% (inactive),15.5% (inactive),3.35% (active),52% (inactive),5.47% (active),15.6% (inactive)
N#Cc1nc(-c2ccccc2)oc1S(N)(=O)=O,21.5% (inactive),64.9% (inactive),47.9% (inactive),45.8% (inactive),110% (inactive),101% (inactive),36.8% (inactive),78.3% (inactive),40.7% (inactive),27.1% (inactive)
CC(=O)Oc1ccccc1C(=O)Nc1ccc(C(=O)/C=C/c2ccncc2)cc1,6.54% (active),86.6% (inactive),33.6% (inactive),-4.73% (active),85.5% (inactive),49.5% (inactive),4.63% (active),92.4% (inactive),30.3% (inactive),-23.9% (active)
CNC(=O)c1cc(-c2ccc(NC(=O)Nc3ccc(N4CCOCC4)c(C(F)(F)F)c3)cc2)nc2cccnc12,34.3% (inactive),60.7% (inactive),63.9% (inactive),-15.9% (active),80.2% (inactive),9.49% (active),30.1% (inactive),89.2% (inactive),77.2% (inactive),33.5% (inactive)
CCCCCCNC(=O)Oc1ccc(/C(=C(/C)c2ccccc2)c2ccc(OCCN3CCCCCC3)cc2)cc1,-9.12% (active),12.2% (inactive),41.7% (inactive),9.02% (active),62.2% (inactive),36.3% (inactive),11.1% (inactive),-2.81% (active),-39.7% (active),9.9% (active)
N=C1CC(=O)NN1C(=O)CSc1nc2sc3c(c2c(=O)n1-c1ccc(Cl)cc1)CCCC3,94.6% (inactive),90.5% (inactive),87.7% (inactive),119% (inactive),99.7% (inactive),97.6% (inactive),97.3% (inactive),106% (inactive),99.3% (inactive),106% (inactive)
